Screens from PubChem BioAssay.
ELG1 genotoxic: qHTS screen for small molecules that induce genotoxicity in human embryonic kidney (HEK293T) cells expressing luciferase-tagged ELG1; HEK293T ELG1-luciferase reporter, luminescence, 16 h; Potency, µM (titrated, usually from 46 µM), inactives show at the top dose activity change, positive = activation, usual class: activators; hit rate 1.3% among 330,000; further: % of control where 0% means no effect; nearly all actives have a fitted effect of over 60% in size
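Screening used a luciferase reporter fused to human ELG1 in HEK293T cells. Luminescence was read on a CCD plate imager after 16 hr exposure and 30 min ONE-Glo incubation.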
NPC1 promoter act: qHTS Assay for NPC1 Promoter Activators | Huh7 NPC1 promoter luciferase reporter, 24 h | Potency, µM (series often up to 9.22 µM), inactives show at the highest dose activation, hits mostly activators | hit rate 2.4% among 320,000; further: % of control where 0% means no effect; nearly all actives have a fitted effect of over 60% in size
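Luciferase expression driven by the NPC1 promoter was measured in stably transfected Huh7 cells after a 24 h compound incubation, using a luciferase reagent and a luminescence read.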
ELG1 DNA repair: qHTS screen for small molecules that inhibit ELG1-dependent DNA repair in human embryonic kidney (HEK293T) cells expressing luciferase-tagged ELG1 | Potency, µM (highest dose often 46.1 µM), inactives show at the highest dose activity change, negative = inhibition, hits mostly inhibitors | HEK293T ELG1-luciferase reporter, luminescence, 16 h; DNA damage induced by 5-fluorouridine | hit rate 2.3% among 330,000; further: on the % scale 0 is the no-effect control and ±100 the full control effect; nearly all actives have a fitted effect of over 55% in size
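Reporter activity after DNA damage by 5-fluorouridine is monitored. Compound-treated cells incubate 16 hr at 37 °C, then ONE-Glo is added for 30 min before luminescence reading.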
SMN2 splice up: qHTS Assay for Enhancers of SMN2 Splice Variant Expression; hit rate 2.8% among 210,000; HEK293 SMN2-luciferase splicing reporter, luminescence, 30-36 h; Potency, µM (highest dose often 46.1 µM), for the others: at the highest dose activity change, positive = activation, actives largely listed as activators; further: % of control where 0% means no effect; nearly all actives have a fitted effect of over 55% in size
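HEK293 cells carry an SMN2 […]–luciferase reporter in which exon 7 inclusion puts luciferase in frame. Cells were plated 10-12 h before compound addition, then incubated 30-36 h at 37C. ONE-Glo luminescence was read; sodium butyrate at 4.5 mM final served as control.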
FLuc counter: qHTS profiling assay for firefly luciferase inhibitor/activator using purifed enzyme and Km concentrations of substrates (counterscreen for miR-21 project). purified FLuc, Km substrates, luminescence inhibition. Potency, µM (titrated, usually from 57.5 µM), without a hit: top-dose activity change, negative = inhibition, actives largely listed as inhibitors. hit rate 6.9% among 360,000. AID 588342, 2011;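 further: plate controls were vehicle for no effect and reference inhibitor for full effect; nearly all actives have a fitted effect of over 55% in size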
Target sequence (P08659 whole entry, looked up): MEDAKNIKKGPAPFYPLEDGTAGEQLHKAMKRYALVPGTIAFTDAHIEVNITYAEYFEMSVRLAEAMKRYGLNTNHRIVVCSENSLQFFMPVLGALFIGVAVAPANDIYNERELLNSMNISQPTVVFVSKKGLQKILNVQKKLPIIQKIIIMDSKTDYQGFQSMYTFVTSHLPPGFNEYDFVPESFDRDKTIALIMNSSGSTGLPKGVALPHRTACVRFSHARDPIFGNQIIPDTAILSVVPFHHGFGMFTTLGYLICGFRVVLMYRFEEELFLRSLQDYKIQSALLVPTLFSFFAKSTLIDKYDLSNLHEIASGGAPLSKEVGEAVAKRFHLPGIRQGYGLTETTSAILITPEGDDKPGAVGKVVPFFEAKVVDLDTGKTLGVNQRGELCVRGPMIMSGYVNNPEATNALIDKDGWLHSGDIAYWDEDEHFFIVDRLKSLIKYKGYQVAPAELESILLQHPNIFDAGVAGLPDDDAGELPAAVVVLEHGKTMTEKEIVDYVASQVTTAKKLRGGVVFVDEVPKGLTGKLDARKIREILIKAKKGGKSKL
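Purified P. pyralis luciferase, 10 nM final, with Km-level 10 uM D-luciferin and 10 uM ATP in 50 mM Tris acetate pH 7.5, 10 mM Mg acetate, 0.01% Tween-20, 0.05% BSA; 6-point qHTS titration about 60 µM downward; luminescence read.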
Rab9 prom act: qHTS Assay for Rab9 Promoter Activators; Huh7 Rab9 promoter-luciferase reporter, luminescence, 24 h; Potency, µM (series often up to 9.22 µM), inactives show top-dose activation, negative = inhibition, actives largely listed as activators; hit rate 2.8% among 320,000; AID 485297, 2010; further: % of control where 0% means no effect; nearly all actives have a fitted effect of over 60% in size
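Rab9 promoter-driven luciferase in stably transfected Huh7 cells; 1500 cells/well rested 2 h, exposed to compound in DMSO for 24 h at 37 °C, 5% CO2. Luminescence read 10 min after adding luciferase reagent at ambient temperature.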
An asterisk follows results filed as active; ? = inconclusive; nt = no result shown; [ ] = dose if it differs, or a comment. Only some compounds are listed: those with a hit (about 9.4% of all), similar ones and a draw of the others. The call rests on the fitted dose curve; in most records, active means well fitted curve in the direction sought with a large enough effect; inconclusive means small, poorly fitted or top-dose-only effect, or another doubt; inactive means no such curve, though single readings can be large; an effect the other way counts as inactive or inconclusive. Potency means the concentration at half of the fitted maximal effect.

SMILES	ELG1 genotoxic	NPC1 promoter act	ELG1 DNA repair	SMN2 splice up	FLuc counter	Rab9 prom act
CCOC(=O)Cc1csc(NC(=O)Nc2ccc(C)cc2)n1	0%	17%	-2%	nt	3µM*	21%
O=C(Nc1ccc(-c2nc3ccccc3s2)c(O)c1)C1=COCCO1	16µM*	0.5µM*	?	2.2µM*	0.48µM*	0.71µM*
O=C(COc1ccc(/C=N/NC(=O)CSCc2ccc([N+](=O)[O-])cc2)cc1)NCc1ccco1	-3%	-2%	23µM*	-26%	-5%	-1%
O=S1(=O)N[C@H]2CC[C@@H]3NS(=O)(=O)N[C@H]4CC[C@H](N1)N4S(=O)(=O)N23	nt	nt	nt	-3%[9.22 µM]	nt	nt
COc1ccc(NC(=O)c2oc3ccc(S(=O)(=O)N4CCCCC4)cc3c2C)cc1Cl	nt	nt	nt	nt	4%	nt
O=C(N/N=C/c1ccc(-c2cccc(C(F)(F)F)c2)o1)c1ccccc1O	-5%	-2%	?	3%	2%	0%
COc1ccc2oc(=O)c(/C(C)=N/Nc3ccccc3)cc2c1	-1%	-1%	-11%	-26%	24µM*	-7%
C/C(=N\NC(=O)c1ccccc1O)c1cccs1	?	0.56µM*	?	3.5µM*	7.6µM*	0.56µM*
O=C(C[n+]1ccc(/C=C/c2ccccc2)cc1)c1ccc2c(c1)OCCO2	-12%	-4%	?	nt	0%	-11%
CC(C)n1c(-c2ccc(N(C)C)cc2)nc2ccccc21	18%	1%	?	10%	7.6µM*	?
O=c1[nH]c(C2CCN(S(=O)(=O)Cc3ccccc3)CC2)nc2c1nnn2Cc1cccc(Cl)c1	1%	1%	-8%	nt	-2%	-7%
Clc1ccc(-n2nnnc2SCc2cn3ccccc3n2)cc1	5%	3%	-2%	-7%	1%	-2%
O=C(Nc1ccc(Cl)cc1)c1csc(Cc2ccccc2)n1	?	22%	?	?	5.4µM*	?
COc1ccccc1-c1cc(C(=O)Nc2ccccc2C(F)(F)F)no1	nt	nt	nt	-7%	0%	nt
CCOc1ccc(C(=O)N2CCc3cc(OC)c(OC)cc3C2COc2ccc3c(C)cc(=O)oc3c2)cc1OCC (configuration not stated)	nt	nt	nt	14%	-1%	nt
c1ccc(N2CCN(c3nc4cc5c(cc4s3)OCO5)CC2)cc1	11%	0.79µM*	?	?	1.1µM*	0.71µM*
Cc1cc(N(C)C)ccc1N=Nc1ccc2ncccc2c1	4.6µM*	3.2µM*	?	nt	0.43µM*	0.89µM*
Cc1cccc(/N=C/c2c(O)[nH]c3ccccc23)n1	?	?	?	?	4.3µM*	3.5µM*
Nc1nonc1C(=O)N/N=C/c1ccc(Br)o1	0%	-2%	12%	nt	19µM*	-2%
CCN(C[C@H]1N[C@@](Cc2ccccc2)(C(=O)OC)[C@H]2C(=O)N(C)C(=O)[C@@H]12)S(=O)(=O)c1ccc(OC)cc1	-6%	nt	?	nt	nt	nt
Cc1ccn2c(NC(=O)c3ccccc3)c(-c3cccs3)nc2c1	0%	-1%	20%	0%	-16%	3%
COc1ccccc1NC(=O)Cn1c(=O)n(CCc2ccccc2)c(=O)c2c3c(sc21)CN(C(C)=O)CC3	nt	nt	nt	0%	-7%	nt
O=C(CC1NCCNC1=O)Nc1ccc2c(c1)OCCO2 (configuration not stated)	4%	-3%	9%	7%	2%	-1%
COc1ccccc1NC(=O)/C=C\c1ccco1	15%	?	?	nt	24µM*	?
Cc1ccc(C(=O)COc2ccc3c(C)cc(=O)oc3c2)cc1	0%	1%	?	nt	?	-3%
SMILES	ELG1 genotoxic	NPC1 promoter act	ELG1 DNA repair	SMN2 splice up	FLuc counter	Rab9 prom act
O=C(Nc1ccc(S(=O)(=O)N2CCCCC2)cc1)c1ccc(CN2CCOCC2)cc1	-10%	-28%	7.3µM*	-88%	3%	-27%
CN(C)CCNS(=O)(=O)N(C)C	nt	nt	nt	3%[9.22 µM]	nt	nt
O=C(Nc1nc2c(s1)CCc1ccccc1-2)c1cccs1	9%	?	?	9%	13µM*	?
Cc1ccc(/C=N/NC(=O)c2nn(C)cc2Cl)cc1	?	3.5µM*	?	11µM*	1.5µM*	3.5µM*
CN(Cc1ccccc1)c1nc2c(S(=O)(=O)c3cccc(Cl)c3)nnn2c2ccsc12	nt	nt	nt	nt	-4%	nt
CSc1cccc(NC(=O)/C=C/c2ccc(Cl)cc2)c1	0%	?	?	27%	3.4µM*	25%
Cc1ccc(-c2nc3ccccc3s2)cc1NC(=S)NC(=O)c1cccc2ccccc12	?	-2%	?	?	11µM*	1%
CC1(C)Cc2nc3oc4c(N(CCO)Cc5ccccc5)ncnc4c3cc2CO1	-19%	-4%	18µM*	-47%	1%	-9%
Cc1ccc(C)n1-c1c(C(=O)NCC(C)c2ccccc2)sc2ncccc12 (configuration not stated)	nt	nt	nt	nt	0%	nt
O=C(c1ccc(F)cc1)C1CCN(C(=S)Nc2ccc(F)cc2)CC1	-7%	-6%	10µM*	nt	-1%	-7%
Cc1cc(C)cc(NC(=O)Nc2ccc(NC(=O)c3ccccc3O)cc2)c1	6%	4%	1%	nt	-4%	-4%
C/C(=N\OCC(=O)Nc1ccc2c(c1)OCCO2)c1ccc2c(c1)OCCO2	1%	2%	-17%	nt	19µM*	5%
Cc1ccccc1NC(=O)CSc1nc(-c2ccccc2)cn1-c1ccccc1F	nt	nt	nt	nt	5%	nt
Cc1nn2c(-c3ccccc3)nnc2c2ccccc12	?	?	?	5.6µM*	19µM*	?
Cc1ccc(NC(=O)c2ccc([N+](=O)[O-])s2)cc1S(=O)(=O)N1CCOCC1	-5%	nt	6.5µM*	nt	nt	nt
Cc1ccccc1-n1nc(CO)c(C(=O)NCc2cccnc2)n1	nt	nt	nt	-10%	-3%	nt
COc1ccc2c(c1)CCc1sc(NC(=O)c3cccc(Br)c3)nc1-2	nt	nt	nt	nt	-13%	nt
OCCCCNCc1ccc(OCc2ccc(Cl)cc2Cl)cc1	-3%	1%	12%	-8%	-5%	-5%
O=C(Nc1ccccc1F)c1ccc(-c2cccc([N+](=O)[O-])c2)o1	?	?	?	nt	13µM*	?
CCN1CCN(C(=O)c2ccc3c(c2)N(Cc2ccc(Cl)cc2)C(=O)c2ccccc2S3=O)CC1 (configuration not stated)	nt	nt	nt	-2%	-1%	nt
CCOc1ccc(C(=O)OCc2cc(=O)n3nc(C4CCCCC4)sc3n2)cc1	nt	nt	nt	nt	-16%	nt
COc1cccc(-c2cc(=O)c3ccc(OC)cc3o2)c1	nt	nt	nt	13µM*	nt	nt
Cn1c(NCc2c(O)ccc3ccccc23)nc2ccccc21	-1%	-1%	?	9%	?	-9%
CSc1ccc(C2c3[nH]c4ccccc4c3CCN2C(=O)CCC2CCCC2)cc1 (configuration not stated)	nt	nt	nt	nt	-2%	nt
